These results are taken from the OligoGym collection.
Note: reference of the scale not given here.

In one experiment the target is RNF219. Briefly: pooled miR-30 sensor sort-seq; sequence = guide strand. The settings on record: shRNA.
TACTTGTATCTGTCACATCTAA returned a sensor-assay potency score (higher = more potent) of -0.451. TAGCTTATCCACATCATCTTTC displayed a sensor-assay potency score (higher = more potent) of -0.402. TTAGCTTATCCACATCATCTTT displayed a sensor-assay potency score (higher = more potent) of -0.899.

For the sequence TAAACAATCTATTTCGTCCTCA, the sensor-assay potency score (higher = more potent) is 0.474. TTGATATAGGTCTTTGTTCTTA showed a sensor-assay potency score (higher = more potent) of -0.397.

ATACTTATCACTTCGTTCCAGG yielded a sensor-assay potency score (higher = more potent) of -0.456.

The target in the next experiment is RNF41. The description is as above. Conditions: shRNA.
The sequence TCATCTGTCTAGTCTCTAGTGT returned a sensor-assay potency score (higher = more potent) of -0.527. In turn, TCTGATTTCCATCTCTTCCTGA yielded a sensor-assay potency score (higher = more potent) of 0.105. TAGCGTCGGTTCATCTGTCTAG yielded a sensor-assay potency score (higher = more potent) of 0.0647. As for TTTGACAACATGTTCCGCATGA, the sensor-assay potency score (higher = more potent) turned out to be 0.502. Sequence AAGATCTTCGTCAACATCCCCC came in with a sensor-assay potency score (higher = more potent) of -0.164. For the sequence AACATGTTCCGCATGATCCGAG, the sensor-assay potency score (higher = more potent) is -0.3. On the same count and under the same terms, under TTCAGCTGACGTCTTCTCCAGC stands -0.881. Sequence TAATTTATAGACATTTTAGGGG gave a sensor-assay potency score (higher = more potent) of 0.0646. With TAGTTCTCATAGTAGCGTCGGT, the sensor-assay potency score (higher = more potent) is -0.784.

In turn, ATCTTCGTCAACATCCCCCTGG came in with a sensor-assay potency score (higher = more potent) of -0.316. The sequence ATCTGTCTAGTCTCTAGTGTGG displayed a sensor-assay potency score (higher = more potent) of -0.878.

The target in the next experiment is RNMTL1. Described as above. The settings on record: shRNA.
As to TTTATTAGACATCTCAGCCTGG, the sensor-assay potency score (higher = more potent) was found to be 0.616.

In turn, TTGTGAAACTTCATCACTCGTT yielded a sensor-assay potency score (higher = more potent) of 0.595. For TTGGTGAGTAACACTTTGCTGC, the sensor-assay potency score (higher = more potent) is -0.11. On to TTCTGTTCCACCACCTCTCCGG, for which the sensor-assay potency score (higher = more potent) was -0.00954. In the case of TGATGCTTCAGGAACTTTCTGG, the sensor-assay potency score (higher = more potent) is -0.0145. Same read-out and setting: the result for TTGTCAGCCACATAGACCCGAG reads -0.82; that for TAGCTTTATTAGACATCTCAGC, -0.834; that for TTATTGATAATGGGCATCCGGA, -0.992.

TTTACTATTGTCATTACACTGC returned a sensor-assay potency score (higher = more potent) of -0.096. TACTATTGTCATTACACTGCTC yielded a sensor-assay potency score (higher = more potent) of 0.0183.

Regarding TTATTAGACATCTCAGCCTGGG, the sensor-assay potency score (higher = more potent) was -0.331. On the same count and under the same terms, under TTTCCTGTAACTGTATGACGGC stands -0.465.

For another experiment, the target named is RNPC3. Described as above. Conditions: shRNA.
As for TTCTCTAGAAATTCTGCCCTTT, the sensor-assay potency score (higher = more potent) was -0.078. On the same count and under the same terms, the result for TTAAATACACTTTCAAAGCTGT reads 0.272; that for TTCTTTATCATCTTCGACAGGG, 0.314.

Sequence TTCTTGAACATGTTTAGCTAAA gave a sensor-assay potency score (higher = more potent) of -1.09.

For the sequence TTTCTTGAACATGTTTAGCTAA, the sensor-assay potency score (higher = more potent) was -0.355. TTGGTCTAGCAGATCGAGCAAA registered a sensor-assay potency score (higher = more potent) of -1.03. In the case of TCGAGCAAACTGAACCACCATG, the sensor-assay potency score (higher = more potent) is -1.27.

TTTTTCTTTATCATCTTCGACA registered a sensor-assay potency score (higher = more potent) of -0.554. The same measure, in the same setting: the result for TTTGCTAGGATTGTGCTGGAAG reads -0.549; that for TATATCAAACATGATCCGCTGT, 0.81. On the same count and under the same terms, the result for TATTGTTTTAGGTCTTTTGGGC reads -0.105.
